Among the data in ChEMBL document CHEMBL3988442, “University of Dundee, Small-Polar-MMV Screening Library” (2021) are PXC50 and Percent Effect values, retold here.

The target in test [1] is T1, Methionyl-tRNA synthetase, putative (Leishmania donovani (strain BPK282A1)) (UniProt E9BF75).
T1 sequence (whole entry): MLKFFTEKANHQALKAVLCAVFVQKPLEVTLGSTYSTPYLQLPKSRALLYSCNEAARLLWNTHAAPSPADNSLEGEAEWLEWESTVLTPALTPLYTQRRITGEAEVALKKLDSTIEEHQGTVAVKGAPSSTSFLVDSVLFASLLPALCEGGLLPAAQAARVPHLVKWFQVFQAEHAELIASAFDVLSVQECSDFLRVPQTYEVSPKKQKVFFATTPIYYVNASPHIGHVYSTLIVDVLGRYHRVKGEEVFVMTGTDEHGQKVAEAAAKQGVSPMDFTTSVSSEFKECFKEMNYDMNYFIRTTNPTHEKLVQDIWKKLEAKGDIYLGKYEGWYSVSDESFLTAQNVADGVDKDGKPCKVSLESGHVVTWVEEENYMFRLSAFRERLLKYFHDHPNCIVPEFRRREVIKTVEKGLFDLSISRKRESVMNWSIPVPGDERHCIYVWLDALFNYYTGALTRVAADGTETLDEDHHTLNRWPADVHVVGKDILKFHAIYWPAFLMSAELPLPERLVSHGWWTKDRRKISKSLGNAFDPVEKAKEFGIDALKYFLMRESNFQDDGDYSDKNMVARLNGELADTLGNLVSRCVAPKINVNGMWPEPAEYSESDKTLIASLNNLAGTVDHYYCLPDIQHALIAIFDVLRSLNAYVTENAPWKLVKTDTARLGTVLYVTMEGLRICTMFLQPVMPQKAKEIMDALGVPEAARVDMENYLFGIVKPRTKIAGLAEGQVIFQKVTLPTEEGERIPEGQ
The experiment in a line: Leishmania donovani Methionine tRNA synthetase (LdMetRS):v7. Dose response assay. Also noted: conc 80 nM, time 150 minutes. The test is classed as functional.

The target of test [2] is Protein translocase subunit SecA (Escherichia coli (strain K12)) (UniProt P10408). The experiment in a line: Assay to Identify E. coli SecA ATPase Inhibitors. The test is classed as functional. On the set-up: scale not given: direction of the effect not stated beside the values. To be noted: 30 µM.
For test [3], the target named is T2, Ubiquitin-activating enzyme e1, putative (Leishmania donovani (strain BPK282A1)) (UniProt E9BSI1).
T2 sequence (whole entry): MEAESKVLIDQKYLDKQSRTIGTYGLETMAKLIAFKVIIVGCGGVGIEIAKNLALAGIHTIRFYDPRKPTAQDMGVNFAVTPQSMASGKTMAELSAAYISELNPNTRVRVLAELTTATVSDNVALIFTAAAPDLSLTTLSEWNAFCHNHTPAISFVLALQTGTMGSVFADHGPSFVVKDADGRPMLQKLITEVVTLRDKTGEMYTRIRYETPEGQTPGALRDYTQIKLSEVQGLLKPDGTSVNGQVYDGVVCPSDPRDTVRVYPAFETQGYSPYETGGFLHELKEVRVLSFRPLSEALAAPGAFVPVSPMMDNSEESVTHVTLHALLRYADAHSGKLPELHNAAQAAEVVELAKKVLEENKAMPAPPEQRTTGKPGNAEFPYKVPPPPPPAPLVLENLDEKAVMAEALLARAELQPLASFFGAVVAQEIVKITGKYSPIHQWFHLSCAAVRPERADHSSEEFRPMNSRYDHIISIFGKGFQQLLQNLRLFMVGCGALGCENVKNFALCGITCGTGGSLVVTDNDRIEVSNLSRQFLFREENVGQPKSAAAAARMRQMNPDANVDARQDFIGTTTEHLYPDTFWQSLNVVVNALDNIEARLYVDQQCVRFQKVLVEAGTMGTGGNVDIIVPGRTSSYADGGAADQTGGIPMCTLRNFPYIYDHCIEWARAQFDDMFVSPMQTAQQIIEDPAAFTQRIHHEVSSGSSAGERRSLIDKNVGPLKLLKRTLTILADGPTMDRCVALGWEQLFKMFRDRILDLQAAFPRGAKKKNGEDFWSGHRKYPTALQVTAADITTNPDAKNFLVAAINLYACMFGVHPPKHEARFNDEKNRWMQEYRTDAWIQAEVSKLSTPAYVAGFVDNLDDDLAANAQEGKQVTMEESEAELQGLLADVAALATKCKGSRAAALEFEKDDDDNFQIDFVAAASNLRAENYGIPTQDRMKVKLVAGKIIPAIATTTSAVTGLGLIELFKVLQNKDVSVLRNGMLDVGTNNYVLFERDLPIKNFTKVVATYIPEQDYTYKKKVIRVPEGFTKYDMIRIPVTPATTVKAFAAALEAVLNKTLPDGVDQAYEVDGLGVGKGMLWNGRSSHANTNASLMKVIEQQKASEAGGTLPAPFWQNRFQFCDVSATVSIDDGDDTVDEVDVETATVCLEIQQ
The experiment in a line: Leishmania donovani Ubiquitin Activating Enzyme (LdE1). It counts as functional. Also noted: scale not given: direction of the effect not stated beside the values. The conditions noted are these: 30 µM.

Test [4] deals with AMP-activated protein kinase, AMPK (Homo sapiens) (UniProt P54646+O43741+P54619+Q9UGJ0+Q9Y478+Q13131+Q9UGI9). The experiment in a line: AMP-dependent Kinase enzyme assay. An in vitro enzyme assay that detects ADP turnover that is directly proportional to AMPK activity. This uses naive AMPK that is activated during the assay with MK-8722. It counts as functional. On the set-up: scale not given: direction of the effect not stated beside the values. The conditions noted are these: 30 µM.

Test [5] deals with Sialic acid-binding Ig-like lectin 9 (Homo sapiens) (UniProt Q9Y336). The experiment in a line: Hs-Siglec9 ALPHAscreen SOP 20170721. The conditions noted are these: 10 µM. On the set-up: scale not given: direction of the effect not stated beside the values. On the technique in general: Bead proximity is the source of the signal in Alpha formats.
A further test has as its system Trypanosoma cruzi. The test is described as follows: Trypanosoma cruzi phosphomannomutase and mannose-1-phosphate guanylyltransferase assay. The test is classed as functional. Also noted: scale not given: direction of the effect not stated beside the values. The conditions noted are these: 10 µM.
Test [6] addresses T3, Arginase-2, mitochondrial (Homo sapiens) (UniProt P78540).
T3 sequence (whole entry): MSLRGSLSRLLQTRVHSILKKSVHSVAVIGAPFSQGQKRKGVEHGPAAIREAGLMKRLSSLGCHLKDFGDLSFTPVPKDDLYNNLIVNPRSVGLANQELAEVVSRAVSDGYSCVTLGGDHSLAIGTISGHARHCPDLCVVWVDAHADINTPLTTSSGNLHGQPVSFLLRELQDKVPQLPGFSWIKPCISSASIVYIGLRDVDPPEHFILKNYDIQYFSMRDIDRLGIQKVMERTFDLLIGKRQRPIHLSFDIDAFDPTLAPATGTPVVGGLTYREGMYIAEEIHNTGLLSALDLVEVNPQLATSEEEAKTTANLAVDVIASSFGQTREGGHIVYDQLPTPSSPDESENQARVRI
The test is described as follows: in vitro enzyme assay to detect the production of urea directly proportional to the activity of Arginase II. The test is classed as functional. On the set-up: scale not given: in the data most compounds retested in dose-response had high values. To be noted: 33.3 µM.

The target of test [7] is T4, Proteasome subunit beta (Trypanosoma cruzi) (UniProt O96673).
T4 sequence (whole entry): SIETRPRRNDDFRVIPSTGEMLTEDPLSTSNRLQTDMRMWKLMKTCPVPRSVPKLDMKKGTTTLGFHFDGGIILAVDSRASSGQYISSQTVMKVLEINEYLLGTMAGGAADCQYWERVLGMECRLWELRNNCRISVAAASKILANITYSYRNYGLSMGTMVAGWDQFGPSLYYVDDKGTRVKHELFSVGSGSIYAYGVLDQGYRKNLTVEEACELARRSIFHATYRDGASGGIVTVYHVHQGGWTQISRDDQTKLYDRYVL
The test is described as follows: Trypanosoma cruzi proteasome chymotrypsin-like activity (TcProtChymo) assay. The conditions noted are these: 9.37 µM. It counts as functional. On the set-up: scale not given: in the data most compounds retested in dose-response had high values.

The species named for a further test is Homo sapiens. The test is described as follows: To identify inhibition of the IFN signalling (Jak-Stat) pathway via expression of an eGFP reporter gene under the control of an IFN-stimulated response element (ISRE) containing MxA promoter. It counts as functional. On the set-up: scale not given: direction of the effect not stated beside the values. To be noted: 30 µM.

The target in test [8] is T5, Tyrosyl-tRNA synthetase, putative (Trypanosoma cruzi (strain CL Brener)) (UniProt Q4DSP6).
T5 sequence (whole entry): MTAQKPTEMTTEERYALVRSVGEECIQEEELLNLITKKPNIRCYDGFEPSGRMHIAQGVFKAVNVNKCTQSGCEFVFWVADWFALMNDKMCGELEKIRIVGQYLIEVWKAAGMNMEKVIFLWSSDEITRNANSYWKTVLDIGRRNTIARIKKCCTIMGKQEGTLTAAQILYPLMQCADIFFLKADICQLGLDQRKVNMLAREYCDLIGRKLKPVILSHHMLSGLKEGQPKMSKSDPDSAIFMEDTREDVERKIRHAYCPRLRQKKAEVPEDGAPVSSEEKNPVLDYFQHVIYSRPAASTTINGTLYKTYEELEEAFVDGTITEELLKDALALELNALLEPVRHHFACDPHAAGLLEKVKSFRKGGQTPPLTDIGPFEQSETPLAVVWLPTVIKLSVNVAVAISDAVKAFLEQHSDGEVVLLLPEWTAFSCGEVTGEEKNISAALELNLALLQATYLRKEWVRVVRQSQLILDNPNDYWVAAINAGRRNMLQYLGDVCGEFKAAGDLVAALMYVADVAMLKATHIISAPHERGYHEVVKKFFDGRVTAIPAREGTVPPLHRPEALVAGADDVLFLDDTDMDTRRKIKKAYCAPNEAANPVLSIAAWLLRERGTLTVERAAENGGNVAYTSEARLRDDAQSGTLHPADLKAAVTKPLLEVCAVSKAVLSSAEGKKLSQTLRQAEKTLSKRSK
The experiment in a line: Trypanosoma cruzi tyrosyl tRNA synthetase (TcYRS) _High Tyrosine SOP. It counts as functional. Also noted: scale not given: in the data most compounds retested in dose-response had high values. To be noted: 30 µM.

For test [9], the target named is T5, Tyrosyl-tRNA synthetase, putative (Trypanosoma cruzi (strain CL Brener)). The test is described as follows: Trypanosoma cruzi tyrosyl tRNA synthetase (TcYRS) SOP. It counts as functional. On the set-up: scale not given: direction of the effect not stated beside the values. To be noted: 30 µM.
In test [10] the target is Chromo domain-containing protein 1 (Saccharomyces cerevisiae (strain ATCC 204508 / S288c) (Baker's yeast)) (UniProt P32657). The test is described as follows: ScCHD-1 Enzyme Inhibition Assay. It counts as functional. Also noted: scale not given: in the data most compounds retested in dose-response had high values. To be noted: 30 µM.

For some assays here: Potency and affinity values are given separately. Bounds are passed on as bounds.

Sialic acid-binding Ig-like lectin 9 (Homo sapiens), sequence (Q9Y336 whole entry): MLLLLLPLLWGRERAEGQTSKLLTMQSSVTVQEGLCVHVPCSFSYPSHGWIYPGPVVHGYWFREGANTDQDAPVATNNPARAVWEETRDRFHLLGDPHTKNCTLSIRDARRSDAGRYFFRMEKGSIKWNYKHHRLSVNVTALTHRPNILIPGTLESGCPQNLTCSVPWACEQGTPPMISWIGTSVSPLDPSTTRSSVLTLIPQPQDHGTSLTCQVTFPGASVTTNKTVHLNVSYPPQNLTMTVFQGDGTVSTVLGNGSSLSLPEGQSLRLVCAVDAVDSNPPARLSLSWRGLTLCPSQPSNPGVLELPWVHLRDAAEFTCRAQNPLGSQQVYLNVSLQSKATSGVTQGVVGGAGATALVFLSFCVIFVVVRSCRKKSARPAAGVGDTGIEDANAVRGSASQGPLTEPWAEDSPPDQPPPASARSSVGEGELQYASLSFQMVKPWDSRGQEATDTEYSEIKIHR
Protein translocase subunit SecA (Escherichia coli (strain K12)), sequence (P10408 whole entry): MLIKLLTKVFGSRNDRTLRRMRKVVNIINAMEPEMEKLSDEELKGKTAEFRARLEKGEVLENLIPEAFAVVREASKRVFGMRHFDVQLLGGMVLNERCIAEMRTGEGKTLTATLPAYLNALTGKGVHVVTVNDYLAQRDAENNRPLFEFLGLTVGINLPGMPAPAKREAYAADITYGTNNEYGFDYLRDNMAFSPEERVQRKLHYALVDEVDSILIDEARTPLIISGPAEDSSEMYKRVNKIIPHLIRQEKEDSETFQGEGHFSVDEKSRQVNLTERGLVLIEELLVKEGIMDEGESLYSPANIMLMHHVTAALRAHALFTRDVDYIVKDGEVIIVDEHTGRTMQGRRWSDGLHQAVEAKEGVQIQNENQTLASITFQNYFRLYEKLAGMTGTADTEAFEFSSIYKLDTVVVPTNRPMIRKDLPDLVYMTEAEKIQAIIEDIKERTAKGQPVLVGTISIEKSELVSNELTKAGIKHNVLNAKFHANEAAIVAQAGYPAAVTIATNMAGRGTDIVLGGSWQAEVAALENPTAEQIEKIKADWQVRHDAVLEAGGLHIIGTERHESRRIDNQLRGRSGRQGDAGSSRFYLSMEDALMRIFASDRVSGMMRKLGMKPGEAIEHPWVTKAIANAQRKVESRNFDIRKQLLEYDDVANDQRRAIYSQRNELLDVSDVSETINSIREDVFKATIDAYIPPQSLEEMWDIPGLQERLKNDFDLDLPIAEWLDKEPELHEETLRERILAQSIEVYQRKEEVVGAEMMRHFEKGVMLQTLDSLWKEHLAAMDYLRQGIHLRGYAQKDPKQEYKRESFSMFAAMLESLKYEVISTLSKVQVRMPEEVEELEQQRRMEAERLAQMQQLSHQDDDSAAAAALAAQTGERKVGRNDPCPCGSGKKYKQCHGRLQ
Chromo domain-containing protein 1 (Saccharomyces cerevisiae (strain ATCC 204508 / S288c) (Baker's yeast)), sequence (P32657 whole entry, the tested form may be a part): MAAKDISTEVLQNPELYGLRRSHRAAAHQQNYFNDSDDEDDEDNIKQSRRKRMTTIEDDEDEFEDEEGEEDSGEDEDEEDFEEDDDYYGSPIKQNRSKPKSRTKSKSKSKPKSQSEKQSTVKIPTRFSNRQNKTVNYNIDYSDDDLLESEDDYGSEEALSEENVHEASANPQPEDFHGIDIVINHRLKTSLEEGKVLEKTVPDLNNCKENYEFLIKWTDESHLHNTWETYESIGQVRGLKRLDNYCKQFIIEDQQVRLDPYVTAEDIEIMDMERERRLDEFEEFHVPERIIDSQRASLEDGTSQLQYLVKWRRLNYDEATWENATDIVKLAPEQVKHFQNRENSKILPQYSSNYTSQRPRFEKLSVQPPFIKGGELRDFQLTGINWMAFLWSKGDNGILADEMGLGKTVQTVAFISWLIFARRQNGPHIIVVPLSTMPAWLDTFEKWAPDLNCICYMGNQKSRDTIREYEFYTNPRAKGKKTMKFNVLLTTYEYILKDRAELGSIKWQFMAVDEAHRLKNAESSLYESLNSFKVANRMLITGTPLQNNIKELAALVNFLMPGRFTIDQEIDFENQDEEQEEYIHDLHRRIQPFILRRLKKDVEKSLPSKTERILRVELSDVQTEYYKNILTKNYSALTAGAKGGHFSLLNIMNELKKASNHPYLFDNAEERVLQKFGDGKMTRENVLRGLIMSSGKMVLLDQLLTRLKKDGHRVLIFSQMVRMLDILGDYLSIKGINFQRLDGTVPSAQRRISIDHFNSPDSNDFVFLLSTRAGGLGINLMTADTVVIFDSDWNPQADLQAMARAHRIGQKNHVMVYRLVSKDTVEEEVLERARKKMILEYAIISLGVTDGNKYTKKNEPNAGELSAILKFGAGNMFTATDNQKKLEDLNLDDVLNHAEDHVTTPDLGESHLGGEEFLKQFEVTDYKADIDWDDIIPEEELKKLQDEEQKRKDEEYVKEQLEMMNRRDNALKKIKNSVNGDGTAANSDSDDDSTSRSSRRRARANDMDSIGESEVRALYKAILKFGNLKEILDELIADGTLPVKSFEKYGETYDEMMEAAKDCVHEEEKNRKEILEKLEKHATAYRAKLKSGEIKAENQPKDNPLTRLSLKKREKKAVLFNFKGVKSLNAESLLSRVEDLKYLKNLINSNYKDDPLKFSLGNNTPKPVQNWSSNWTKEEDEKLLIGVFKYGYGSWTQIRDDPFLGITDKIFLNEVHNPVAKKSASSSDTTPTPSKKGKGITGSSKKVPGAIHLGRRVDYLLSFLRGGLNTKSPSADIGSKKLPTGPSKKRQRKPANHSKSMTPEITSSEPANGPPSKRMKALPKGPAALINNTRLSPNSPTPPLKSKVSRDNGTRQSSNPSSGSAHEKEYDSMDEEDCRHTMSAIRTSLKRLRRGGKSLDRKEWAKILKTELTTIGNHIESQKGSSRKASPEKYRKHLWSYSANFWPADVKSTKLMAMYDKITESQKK

Consider `Cc1cc(C)n(CCCn2cncc2-c2ccc3c(c2)CC(C)N3C)n1` (stereo not drawn), for which the PXC50 in test [1] (BOTTOM 4.401789899, HILLSLOPE 1.374668367, MAX_EFFECT 53.02013423, TOP 100.0) is 4.02; in test [1] (BOTTOM 5.049738187, HILLSLOPE 0.795238386, MAX_EFFECT 63.88888889, TOP 100.0), 4.3; in [1] (BOTTOM 6.889933183, HILLSLOPE 1.019311149, MAX_EFFECT 71.9237435, TOP 100.0), 4.34; in test [1] (MAX_EFFECT 6.666666667) it was less than 4; in test [1] (MAX_EFFECT 21.73913043), less than 4.

With `Cc1nnc(NCC2(c3ccccc3)CC2)c(C#N)c1C`, the PXC50 in test [1] (MAX_EFFECT 6.650831354) and in test [1] (MAX_EFFECT 11.79577465) was less than 4 throughout. The Percent Effect in test [2] is -6.81%; in test [3], 0%; in [4] it was -11.8%; in [5] it was 5.06%; with Trypanosoma cruzi, -3.09%; in test [6], 1.43%. Besides, the Percent Effect was 8.1% in test [7]; 13% in the test filed under Homo sapiens; -0.529% in test [8]; 4.88% in [9]; -4.42% in [10].

For `CN(CC1CC1)c1ccc2ccc(C(=O)NCCc3ccccc3)cn12`, the PXC50 in test [1] (BOTTOM 0.351029795, HILLSLOPE 1.115089004, MAX_EFFECT 62.13151927, TOP 107.5835515) was 4.12; in [1] (BOTTOM 1.92078188, HILLSLOPE 1.430695014, MAX_EFFECT 75.69444444, TOP 86.56449287), 4.61; in test [1] (BOTTOM 2.657056439, HILLSLOPE 1.351512964, MAX_EFFECT 68.11091854, TOP 100.0), 4.19; in test [1] (BOTTOM -1.049582542, HILLSLOPE 1.242411624, MAX_EFFECT 75.16778523, TOP 98.82108854), 4.43; in [1] (MAX_EFFECT 50.8411215), less than 4.
